Test [1] addresses Phospholipid hydroperoxide glutathione peroxidase GPX4 (Homo sapiens) (UniProt P36969). Nature of the test: Primary qHTS Assay for Inhibitors of Recombinant Selenoprotein Glutathione Peroxidase 4 (GPX4) (AID 1845192). Further: nearly all actives have a fitted effect of over 65% in size. Particulars: recombinant GPX4, GR-coupled NADPH fluorescence, 15 min; series mostly up to 50 µM. In outline:
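NADPH consumption, followed by fluorescence at 340/450 nm between 0 and 15 min, reports GPX4 activity via coupled glutathione reductase (100 nM). Enzyme 200 nM was pre-exposed to compound 30 min; 0.5 mM cumene hydroperoxide and 1 mM GSH served as substrates.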
(qHTS replaces the single test concentration by a dilution series.)

Test [2] concerns the target Glutathione peroxidase 1 (Homo sapiens) (UniProt P07203). Kind of test: Primary qHTS Assay for Inhibitors of Recombinant Selenoprotein Glutathione Peroxidase 1 (GPX1) (AID 1845191). Further: nearly all actives have a fitted effect of over 65% in size. The following applies: recombinant GPX1, GR-coupled NADPH fluorescence, 15 min; series mostly up to 48.8 µM. The essentials:
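10 nM GPX1 + cpd, 30 min RT; start w/ 1 mM GSH, 0.5 mM cumene hydroperoxide, 0.5 mM NADPH, 100 nM GR, 0.01% BSA; buffer 50 mM Tris-HCl pH 7.5, 2 mM EDTA, 150 mM NaCl; Fl 340/450, 0 & 15 min.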

A short description of test [3]: Quantitative High-Throughput drug screen in 47 multiple myeloma cell lines against the NCATS MIPE library collection: Delta47_JCRB cell viability assay (AID 1918925; further: nearly all actives have a fitted effect of over 45% in size; further: potency means the concentration at half of the fitted maximal effect). Particulars: Delta47 myeloma viability, CellTiter-Glo ATP, 48 h; series mostly up to 45.8 µM. In outline:
(§1)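 Luminescent ATP measurement with CellTiter-Glo gives viability, scaled between DMSO-only wells (100%) and media-only wells (0%). Cells, 500 per well, faced library compounds for 48 hours at 37C.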
A general note: In ATP-based viability assays light output follows the ATP content of the culture.

Test [4] is described as follows: Quantitative High-Throughput drug screen in 47 multiple myeloma cell lines against the NCATS MIPE library collection: AMO1_DSMZ cell viability assay (AID 1918927; further: nearly all actives have a fitted effect of over 30% in size; further: potency means the concentration at half of the fitted maximal effect). The following applies: AMO1 myeloma cells viability, CellTiter-Glo ATP luminescence, 48 h; series mostly up to 45.8 µM. The essentials: as §1
Test [5] can be described thus: Quantitative High-Throughput drug screen in 47 multiple myeloma cell lines against the NCATS MIPE library collection: ARP1_JJKsccF8 cell viability assay (AID 1918928; further: nearly all actives have a fitted effect of over 40% in size; further: potency means the concentration at half of the fitted maximal effect). Particulars: ARP1 myeloma cells viability, CellTiter-Glo ATP, 48 h; series mostly up to 45.8 µM. In outline:
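ATP readout (CellTiter-Glo), 48 h drug incubation, 37 °C/5% CO2, 500 cells per well; normalisation to DMSO (100%) and media-only (0%) controls.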

A short description of test [6]: Quantitative High-Throughput drug screen in 47 multiple myeloma cell lines against the NCATS MIPE library collection: ARD_JJKsccE7 cell viability assay (AID 1918929; further: potency means the concentration at half of the fitted maximal effect). Particulars: ARD myeloma cell line viability, CellTiter-Glo, 48 h; series mostly up to 45.8 µM. In outline:
as §1

Inconclusive results are not listed. Calls of active or inactive are those of the source. The call rests on the fitted dose curve; in most records, active means well fitted curve in the direction sought with a large enough effect; inconclusive means small, poorly fitted or top-dose-only effect, or another doubt; inactive means no such curve, though single readings can be large; an effect the other way counts as inactive or inconclusive.

Glutathione peroxidase 1 (Homo sapiens), sequence (P07203 whole entry, looked up): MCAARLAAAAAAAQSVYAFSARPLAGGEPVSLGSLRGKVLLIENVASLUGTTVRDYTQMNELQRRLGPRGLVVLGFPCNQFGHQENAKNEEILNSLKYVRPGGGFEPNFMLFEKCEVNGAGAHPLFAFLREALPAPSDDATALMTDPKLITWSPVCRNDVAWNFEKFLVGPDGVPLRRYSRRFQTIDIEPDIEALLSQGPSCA
Phospholipid hydroperoxide glutathione peroxidase GPX4 (Homo sapiens), sequence (P36969 whole entry, looked up): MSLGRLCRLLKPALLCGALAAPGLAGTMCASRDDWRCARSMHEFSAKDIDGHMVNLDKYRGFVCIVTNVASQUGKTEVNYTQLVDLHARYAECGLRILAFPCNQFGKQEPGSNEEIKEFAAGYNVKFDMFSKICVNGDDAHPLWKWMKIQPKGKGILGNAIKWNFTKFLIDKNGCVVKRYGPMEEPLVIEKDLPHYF

As to `CCC(COC(=O)c1cc(OC)c(OC)c(OC)c1)(c1ccccc1)N(C)C` (stereo unspecified), in test [1], the Potency result was “inactive”.
As to `N[C@@H](Cc1ccc(N(CCCl)CCCl)cc1)C(=O)O`, the Potency entry in test [2] and in test [1] was “inactive” in each case. The Potency is 13.2 µM (active) in test [3], 18.7 µM (active) in test [4], 16.6 µM (active) in test [5] and 18.7 µM (active) in test [6].
With `C[C@]12CCC(=O)C(O)=C1CC[C@@H]1[C@@H]2CC[C@]2(C)C(=O)CC[C@@H]12`, the Potency result in test [1] is “inactive”.
`CN(C)[C@@H]1C(=O)C(C(N)=O)=C(O)[C@@]2(O)C(=O)C3=C(O)c4c(O)cccc4[C@@](C)(O)[C@H]3C[C@@H]12`: the Potency entry in test [2], in test [1], in test [3], in test [4] and in test [6] was “inactive” throughout. In test [5], the Potency was 16.6 µM (active).
As to `C=C1C[C@@H]2[C@H](CC[C@]3(C)C(=O)CC[C@@H]23)[C@@]2(C)C=CC(=O)C=C12`, in test [1], the Potency entry was “inactive”.
As to `C=CCN1CC[C@]23c4c5ccc(O)c4O[C@H]2C(=O)CC[C@@]3(O)[C@H]1C5`, the Potency entry in test [1] is “inactive”.
On to `Oc1ccc(Cl)cc1Cc1ccccc1`, for which, in test [1], the Potency result was “inactive”.
As for `C#CCN(C)[C@H](C)Cc1ccccc1`, the Potency result in test [1], in test [3], in test [5] and in test [6] was “inactive” in each case.
